We go through nine compounds from the supplement of paper PMC7156485.

The structures appear in SMILES notation. ± gives the standard deviation of the averaged measurements.

Details in all cases: concentration: 10 µM; 24 h
Test [1] deals with HCC1569. The test can be described thus: cell number relative to DMSO (% of DMSO); higher = more cells (less growth inhibition / toxicity). The method, boiled down:
(§1)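 HCC1569 and TDF cells were seeded at 800 per well in 384-well plates in RPMI with 10% FBS and treated with compounds at 10 µM for 24 h at 37 °C, in triplicate. After fixation in 3.7% formaldehyde, cells were stained with a rabbit anti-H1.0 antibody, an AlexaFluor 647 secondary and DAPI, and six fields per well were imaged at ×10. H1.0 nuclear intensity or cell number is given as percent of the plate control, using the median of replicates, with HCC1569 values smoothed for positional effects.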

Test [2] deals with TDF. The test is described as above. The method, boiled down: as §1
Test [3] relates to TDF. Kind of test: H1.0 immunofluorescence intensity relative to DMSO (% of DMSO); higher = stronger H1.0 induction, active = 120 or more. The procedure, abridged: as §1
The subject of test [4] is HCC1569. Kind of test: H1.0 immunofluorescence intensity relative to DMSO (% of DMSO); higher = stronger H1.0 induction, active = 140 or more. The procedure, abridged:
as §1
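For H1.0 immunofluorescence intensity relative to DMSO in this document: TDF is a line of transformed human dermal fibroblasts of mesenchymal origin.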
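For cell number relative to DMSO in this document: TDF denotes transformed human dermal fibroblasts of mesenchymal origin.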

Turning to `Cl.c1ccc(C2CCCC2NC2=NCCCCCCCCCCC2)cc1` (stereo unspecified) [MDL 12,330A hydrochloride], the figures for the cell number in the test with HCC1569 [1] and in the test on TDF [2] were 105 and 109, respectively. The H1.0 immunofluorescence intensity is 85.7 (inactive) with TDF [3] and 88.1 (inactive) in the test with HCC1569 [4].
On the same counts, the results for `CON(C)C(=O)[C@H](O)[C@H](Cc1ccccc1)NC(=O)c1cc2cc(Cl)ccc2[nH]1` are 103, 110, 88.1 (inactive) and 103 (inactive).
On the same counts, the results for `CC(C)(N)c1ccc(-c2nc3ccccc3nc2-c2ccccc2)cc1` are 95.6, 95.3, 106 (inactive) and 103 (inactive).
On the same counts, the results for `COc1ccc2cc(CCC(C)=O)ccc2c1` [Nabumetone] are 107, 97.4, 93.8 (inactive) and 111 (inactive).
`Nc1nc(Cl)nc2c1ncn2C1OC(CO)C(O)C1F` (stereo unspecified) [Clofarabine]: the figures for the cell number in the test on HCC1569 [1] and with TDF [2] were 90.6 and 45.3, respectively. The H1.0 immunofluorescence intensity was 119 (inactive) in the test with TDF [3] and 93.5 (inactive) with HCC1569 [4].
On the same counts, the results for `COc1cc(C(=O)c2ccc3ncccc3c2)cc(OC)c1OC` [quinolin-6-yl(3,4,5-trimethoxyphenyl)methanone] are 59.6, 8.78, 209 (active) and 167 (active).
On the same counts, the results for `CCC=CCC=CCC=CCC=CCC=CCC=CCCC(=O)O` [Docosahexaenoic acid] are 99.8 ± 4.3, 97.5 ± 3.1, 104 (inactive) and 105 (inactive).
With `CC(C)(C)C(=O)C(Oc1ccc(Cl)cc1)n1ccnc1` (stereo unspecified) [Climbazole], the figures for the cell number in the test on HCC1569 [1] and in the test on TDF [2] were 99.5 and 98.7, respectively. Moreover, the H1.0 immunofluorescence intensity in the test with TDF [3] was 92.2 (inactive); in the test with HCC1569 [4] it was 99.3 (inactive).
On the same counts, the results for `CCCCCC(O)C=CC=CCCCCCCCC(=O)O` (stereo unspecified) are 96, 97.2, 96.4 (inactive) and 101 (inactive).
